According to PubChem BioAssay AID1745848 (National Center for Advancing Translational Sciences (NCATS), 2022):
Hit rate of the full screen: of about 2,100 compounds, about 940 (45%) were called active. Not shown: some 48% with an inconclusive outcome. So high a share suggests a set chosen from earlier hits. The list shows a part of the results. Unmarked numbers belong to inactive results. Calls follow the shape of the dose curve; as a rule, active = well fitted inhibition curve with a large enough effect; inconclusive = small, poorly fitted or top-dose-only effect; inactive = no such curve, though single readings can be large or run the other way.

Assay: Confirmatory qHTS for Inhibitors of ATXN expression; also: nearly all actives have a fitted effect of over 65% in size;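 as to activity change, negative = inhibition: 0% = DMSO vehicle wells and -100% = medium-only wells without cells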
Conditions: ATXN2-luciferase reporter cells, luminescence, 24 h; series mostly up to 57.5 µM; activity change, negative = inhibition: at the top concentration
Text: PI: Daniel Scoles Ph.D. University of Utah School of Medicine, Salt Lake City, Utah MLPCN Grant: NS073009 Spinocerebellar ataxia type 2 (SCA2) is a multisystem neurodegenerative disease caused by a dominantly acting mutation leading to expansion of a polyQ domain in the ataxin-2 protein (ATXN2). SCA2 patients develop progressive ataxia and later lose function in other neuronal systems. Prominent parkinsonian signs develop in some patients. Like many neurodegenerative disorders, no symptomatic or disease-modifying treatments are known. The primary objective of the proposed research is to identify compounds inhibiting ATXN2 expression and to test them for efficacy in SCA2 mouse models. We have developed a cell-based assay paired with an in vivo mouse model using identical luciferase expression constructs. This approach takes advantage of an ATXN2-luciferase transgene, with the luciferase gene flanked by the upstream and downstream portions of the ATXN2 gene. Here we describe a 5-7 dose quantitative high thoroughput screen (qHTS) for compounds lowering ATXN2 expression. We screened the NIH Molecular Libraries Small Molecule Repository (MLSMR) and NCGC's mechanistically annotated (MIPE) and drug repurposing (NPC) collections of compounds for lowering expression of an ATXN2-luciferase reporter in HEK-293 cells. The assay is a multiplexed cell viability assay to ensure target reduction in the absence of cytotoxicity. Secondary qHTS assays included a CMV-luciferase reporter expressed in HEK-293 cells as well as a biochemical assay using recombinant luciferase to detect inhibitors of the reporter enzyme. Compounds that inhibit ATXN2 expression but is not cytotoxic were selected for confirmatory and secondary screens.
PROTOCOL TABLE (as described by Inglese J, Shamu CE and Guy RK. 2007) SEQUENCE No. (e.g., 1, 2, 3, etc.); PARAMETER (e.g., Cells, Incubation, Reagent, etc.); VALUE; DESCRIPTION. 1; Cells; 4 uL; white, solid bottom, 1536-well Greiner assay plate. 2; Incubation; 2 hr; 37 degree C in 5% humidified CO2. 3; Compounds; 23 nL; Kalypsis pintool (Wako USA) equipped with a 1536-well pin head. 4; Incubation; 24 hr; 37 degree C in 5% humidified CO2. 5; Reagent; 1 uL; Gly-Phe-7-Amino-4-trifluoromethylcoumarin. 6; Incubation; 30 min; 37 degree C in 5% humidified CO2. 7; Detection; Fluorescence; ViewLux plate reader (PerkinElmer). 8; Reagent; 3 uL; SteadyGlo luciferase solution (Promega). 9; Incubation; 5 min; room temperature. 10; Detection; Luminescence; ViewLux plate reader (PerkinElmer). NOTES (numbers refer to Sequence numbers above) 1. […] expressing ATXN2-luciferase reporter were suspended in phenol-red free DMEM and dispensed in assay plates using a Multidrop Combi dispenser (Thermo Fisher Scientific). Wells containing medium only were plated on each plate, and values were used to normalize (100% inhibition) in the luciferase and CellTiter-Fluor assays. 2. Assay plates were incubated. Evaporation was prevented by covering assay plates with metal lids containing holes to allow gas diffusion. 3. Compounds were added in a dose response manner with the final concentrations of 57, 11.4, 2.28, 0.46, 0.091, 0.018, 0.0037 uM. Vehicle-only plates, with DMSO being pin-transferred to columns 5-48, were inserted uniformly at the beginning and the end of each library to monitor and record any shifts in assay performance. 5. 125 uM Gly-Phe-7-Amino-4-trifluoromethylcoumarin (MP Biomedicals) working concentration was used at a final concentration of 25 uM. 7. To assess cell viability; the assay plates were read using the ViewLux high-throughput CCD imager (PerkinElmer), wherein single end-point fluorescence measurement was acquired (excitation 405/10; emission 540/25 nm). 8. Detection reagent SteadyGlo Luciferase (Promega) was added to the assay plate. 10. Luminescence is then measured on the ViewLux imager equipped with a clear emission filter using a 2 sec exposure. […]
Potency is read from the fitted curve at half-maximal effect.

SMILES	Potency	activity change, negative = inhibition
C1=NCCc2c1[nH]c1ccccc21	3160 nM (active)	
NC(Cc1ccc(Cl)cc1)c1csc(Nc2ccccn2)n1 (centres undefined)	22400 nM (active)	
COc1ccc(O)c2c(=O)c3c(OC)cc4c(c3oc12)C1C=COC1O4 (centres undefined)	2000 nM (active)	
CCC(C)N1C(=O)/C(=C\c2cnc(N(C)C)nc2)C(=O)NC1=S (centres undefined)		-13.2%
O=C1NC2C(=CC(O)C(O)C2O)c2cc3c(cc21)OCO3 (centres undefined)	199 nM (active)	
CCCCC(=O)N/N=C/c1c(O)n(CCC2=CCCCC2)c(=O)[nH]c1=O	15800 nM (active)	
CSCCC(c1nnnn1-c1c(C)cccc1C)N1CCC2(CC1)C(=O)NCN2c1ccccc1 (centres undefined)	35500 nM (active)	
COC(=O)C(O)(c1ccc(NC(=S)NC(=O)c2ccc(Cl)cc2Cl)c(C)c1)C(F)(F)F (centres undefined)		-8.26% [at 11.5 µM]
COC1C(O)C(C)OC(OC2CCC3(C)C(CCC4C3C(O)CC3(C)C(C5=CC(=O)OC5)CCC43O)C2)C1O (centres undefined)	316 nM (active)	
O=C(NN=Cc1ccc(N(CCCl)CCCl)cc1)c1cc(=O)[nH]c(=O)[nH]1	3160 nM (active)	
CCC1(OC(=O)CN)C(=O)OCc2c1cc1n(c2=O)Cc2cc3ccccc3nc2-1 (centres undefined)	39.8 nM (active)	
C[C@H]1CCC[C@H](O)CCCCCc2cc(O)cc(O)c2C(=O)O1	3160 nM (active)	
CC12CCC3C(CCC4(O)CC(O)CCC34C=NO)C1(O)CCC2C1=COC(=O)C1 (centres undefined)	282 nM (active)	
Cc1ccc(N2C(=O)NC(=O)/C(=C/C=C/c3ccco3)C2=O)cc1	2820 nM (active)	
O=c1[nH]c2ccccc2n1C1CCN(C(CCc2ccccc2)c2nnnn2C2CCCC2)CC1 (centres undefined)	22400 nM (active)	
C[C@]12CC[C@H](O)C[C@H]1CC[C@@H]1[C@@H]2CC[C@]2(C)[C@@H](C3=CC(=O)OC3)CC[C@]12O	282 nM (active)	
N#Cc1ncc(N=Cc2ccc(N(CCCl)CCCl)cc2)s1	2000 nM (active)	
O=C1NC(=O)N(CCc2ccc(F)cc2)C(=O)/C1=C/C=C/c1ccccc1	7940 nM (active)	
O=C(CSC1c2ccccc2-c2ccccc21)N/N=C/c1ccccc1O	3160 nM (active)	
COc1ccc(N=Cc2c(O)n(-c3ccc(C)cc3)c(=O)[nH]c2=O)cc1		-15.9%
O=c1[nH]c2ccccc2n1C1CCN(C(c2cc3ccccc3o2)c2nnnn2-c2ccc3c(c2)OCCO3)CC1 (centres undefined)	3160 nM (active)	
CN1C(=O)NC(=O)/C(=C\C=C\c2ccccc2[N+](=O)[O-])C1=O	11200 nM (active)	
C[C@H]1C[C@@H](C)C(=O)[C@@H]([C@H](O)CC2CC(=O)NC(=O)C2)C1	178 nM (active)	

SMILES	Potency	activity change, negative = inhibition
COC1C(O)C(C)OC(OC2C(Oc3cccc4c(O)c5c(=O)oc6ccc(C)c7c(=O)oc(c34)c5c67)OC(C)C(O)C2O)C1O (centres undefined)		-5.87% [at 11.5 µM]
Clc1ccc2[nH]c3c(c2c1)CCNC3	3160 nM (active)	
CN1CN(c2ccccc2)C2(CCN(CCCSc3ccccc3NC(=O)/C=C/c3ccccc3)CC2)C1=O	28200 nM (active)	
CCCCc1ccc2[nH]cc(CCN)c2c1	3160 nM (active)	
C[C@]12CCC3C(CCC4=CC(O)CC[C@@]43/C=N/O)C1(O)CCC2C1=CC(=O)OC1 (some centres undefined)	355 nM (active)	
CC[C@@]1(O)C(=O)OCc2c1cc1n(c2=O)Cc2cc3c(NC(=O)CN)cccc3nc2-1	112 nM (active)	
COc1cc2nc(CN3CC=C(c4ccccc4)CC3)[nH]c(=O)c2cc1OC	282 nM (active)	
C[C@H]1[C@@H](OS(=O)(=O)O)C[C@@H]2C[C@H]([C@@H](O)c3cc(=O)[nH]c(=O)[nH]3)NC3=NC[C@H]1N32	7940 nM (active)	
CC1OC(OC2C(O)CC(OC3C(O)CC(OC4CCC5(C)C(CCC6C5CCC5(C)C(C7=CC(=O)OC7)C(O)CC65O)C4)OC3C)OC2C)CC(O)C1O (centres undefined)	316 nM (active)	
CC(C)(C)n1nnnc1C(CCc1ccccc1)N1CCC(n2c(=O)[nH]c3ccccc32)CC1 (centres undefined)	28200 nM (active)	
CCCCN=C[C@]12CCC(O)CC1(O)CCC1[C@@H]2CC[C@]2(C)[C@H](C3C=CC(=O)O3)CCC12O (some centres undefined)	631 nM (active)	
COc1ccc(CC2NCC(O)C2OC(C)=O)cc1 (centres undefined)	224 nM (active)	
C[C@@H]1O[C@@H](O[C@@H]2C=C3CC[C@@H]4C(CC[C@]5(C)[C@@H](c6ccc(=O)oc6)CC[C@]45O)[C@@]3(C)CC2)[C@H](O)[C@H](O)[C@H]1O (some centres undefined)	112 nM (active)	
Cc1cccc(C)c1-n1nnnc1C(c1cc2ccccc2o1)N1CCC(n2c(=O)[nH]c3ccccc32)CC1 (centres undefined)	3160 nM (active)	
COC(=O)c1nc(-c2ccc3c(n2)C(=O)C(N)=C(OC)C3=O)c(N)c(-c2ccc(OC)c(OC)c2O)c1C	14100 nM (active)	
Cc1ccc(N2C(=O)NC(=O)/C(=C\c3cc(C)n(-c4sc5c(c4C#N)CCCC5)c3C)C2=O)cc1	10000 nM (active)	
C[C@H]1CCC[C@@H](O)CCC/C=C/c2cc(O)cc(O)c2C(=O)O1	1410 nM (active)	
CC(=O)O[C@H]1[C@H]2O[C@]23[C@@H]2CC[C@]4(O)C[C@@H](O)CC[C@]4(C)C2CC[C@]3(C)[C@H]1c1ccc(=O)oc1 (some centres undefined)	39.8 nM (active)	
CC1CC(C)CC(C)C(O)C(C#N)=CC=CCC(C2CCCC2C(=O)O)OC(=O)CC(O)C(C)C1 (centres undefined)	501 nM (active)	
CNC(=O)Nc1ccc(C(=O)N/N=C\C23CC[C@@H](O)CC2(O)CC[C@@H]2[C@@H]3CCC3(C)C(C4=CC(=O)OC4)CCC23O)cc1 (some centres undefined)	25100 nM (active)	
C[C@@H]1C[C@@H]([C@H](O)CC2CC(=O)NC(=O)C2)C(=O)[C@@H](C)C1	1260 nM (active)	
Cc1cc(N(CCCl)CCCl)ccc1C=NNC(=O)c1cccnc1	1580 nM (active)	
Cc1ccc(/C=C2\C(=O)NC(=S)N(c3ccccc3F)C2=O)s1	3160 nM (active)	

SMILES	Potency	activity change, negative = inhibition
CCC(C)(O)C(=O)OC1C(=O)OC2CC3C(C)=CC(=O)C(O)C3(C)C3C4(O)OCC23C1C(C)C4O (centres undefined)	251 nM (active)	
CC12CCC(O)CC1CCC1C2CCC2(C)C(C3=CC(=O)OC3)C(O)CC12O (centres undefined)	3160 nM (active)	
O=[N+]([O-])c1oc2ccc3ccccc3c2c1CCO	14100 nM (active)	
CCCCCCC(=O)N/N=C/c1c(O)n(CCc2ccccc2)c(=O)[nH]c1=O	12600 nM (active)	
CC(C)c1oc(=O)cc2c1[C@@H](O)[C@H]1OC(=O)[C@@]3(C)CC[C@@H](O)[C@@]2(C)C13 (some centres undefined)	3160 nM (active)	
C[C@]12CC[C@H](O)C[C@H]1CC[C@@H]1C2CC[C@]2(C)[C@@H](C3=CC(=O)OC3)[C@@H](O)C[C@]12O (some centres undefined)	355 nM (active)	
c1ccc2sc(N3CCNCC3)nc2c1		-24.4%
COc1ccc(CC2C(=O)NC(C)C(=O)N(C)C3C(=O)N(C)C(Cc4ccc(O)c(c4)Oc4ccc(cc4)C3O)C(=O)NC(C)C(=O)NC(C)C(=O)N2C)cc1 (centres undefined)	316 nM (active)	
CC12CCC(O)CC1CCC1C2CCC2(C)C(C3=CC(=O)OC3)CCC12O (centres undefined)	398 nM (active)	
CC(=O)OC1CC2(O)C3CCC4CC(O)CCC4(C)C3CCC2(C)C1C1=CC(=O)OC1 (centres undefined)	316 nM (active)	
COc1cc2c(cc1OC)-c1c3c(cc4c1[C@@H](C2)N(C)CC4)OCO3	1120 nM (active)	
COc1ccc(CCNCc2ccc(F)cc2)cc1OC		-6.67% [at 11.5 µM]
CC(=O)OC1(C)CC(C)C(=O)C(C(O)CC2CC(=O)NC(=O)C2)C1 (centres undefined)	10 nM (active)	
COc1cccc2c1C(=O)c1c(O)c3c(c(O)c1C2=O)CC(O)(C(C)=NO)CC3OC1CC(N)C(O)C(C)O1 (centres undefined)	708 nM (active)	
O=C(Nc1ccc(OC(=O)N2CCCCC2)cc1)N1CCOCC1	4470 nM (active)	
COc1cccc(C(c2nnnn2-c2ccc3c(c2)OCCO3)N2CCC(n3c(=O)[nH]c4ccccc43)CC2)c1OC (centres undefined)	3550 nM (active)	
CCCCCCC(=O)N/N=C/c1c(O)n(CCCC)c(=S)[nH]c1=O	15800 nM (active)	
COc1cc(C(=O)NN=Cc2ccc(N(CCCl)CCCl)cc2)cc(OC)c1OC	8910 nM (active)	
CN1C2CCC1/C(=C/c1ccccn1)C(=O)/C2=C\c1ccccn1	398 nM (active)	
NC(=O)c1c(Br)n(C2OC(CO)C(O)C2O)c2ncnc(N)c12 (centres undefined)	1580 nM (active)	
Oc1c(Cl)cccc1Cc1cc(Cl)cc(Cl)c1O	15800 nM (active)	
CCC1CN2CCc3cc(OC)c(OC)cc3C2CC1CC1NCCc2c1[nH]c1ccc(O)cc21 (centres undefined)	39.8 nM (active)	
COc1ccc(C[C@H]2NC[C@H](O)[C@H]2OC(C)=O)cc1	28.2 nM (active)	
